Sampled rows, rich in hits. Any-hit rate of the full collection: about 5.7%.
hgDAF12 agonist = agonists of H. glycines DAF-12 nuclear receptor | HEK293 GAL4-hgDAF12 UAS-luciferase reporter, agonist luminescence; normalized to butyrate control | activation, % at 6.8 µM | actives 1.8% (n = 370,000) | AID 687014;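 active = activation above a cutoff set at the mean of all screened compounds plus 3 SD, cut at about 10% in these data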;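 also: 0% = DMSO wells and 100% = sodium butyrate wells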
AHR act = activates the human aryl hydrocarbon receptor. actives 2.5% (n = 320,000). activation, % at 5 µM. P35869. AID 2796. AHR-responsive luciferase reporter cells, luminescence; in the data active = activation above about 47%;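 also: 0% = vehicle wells and 100% = reference agonist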
Target sequence (P35869 whole entry, looked up): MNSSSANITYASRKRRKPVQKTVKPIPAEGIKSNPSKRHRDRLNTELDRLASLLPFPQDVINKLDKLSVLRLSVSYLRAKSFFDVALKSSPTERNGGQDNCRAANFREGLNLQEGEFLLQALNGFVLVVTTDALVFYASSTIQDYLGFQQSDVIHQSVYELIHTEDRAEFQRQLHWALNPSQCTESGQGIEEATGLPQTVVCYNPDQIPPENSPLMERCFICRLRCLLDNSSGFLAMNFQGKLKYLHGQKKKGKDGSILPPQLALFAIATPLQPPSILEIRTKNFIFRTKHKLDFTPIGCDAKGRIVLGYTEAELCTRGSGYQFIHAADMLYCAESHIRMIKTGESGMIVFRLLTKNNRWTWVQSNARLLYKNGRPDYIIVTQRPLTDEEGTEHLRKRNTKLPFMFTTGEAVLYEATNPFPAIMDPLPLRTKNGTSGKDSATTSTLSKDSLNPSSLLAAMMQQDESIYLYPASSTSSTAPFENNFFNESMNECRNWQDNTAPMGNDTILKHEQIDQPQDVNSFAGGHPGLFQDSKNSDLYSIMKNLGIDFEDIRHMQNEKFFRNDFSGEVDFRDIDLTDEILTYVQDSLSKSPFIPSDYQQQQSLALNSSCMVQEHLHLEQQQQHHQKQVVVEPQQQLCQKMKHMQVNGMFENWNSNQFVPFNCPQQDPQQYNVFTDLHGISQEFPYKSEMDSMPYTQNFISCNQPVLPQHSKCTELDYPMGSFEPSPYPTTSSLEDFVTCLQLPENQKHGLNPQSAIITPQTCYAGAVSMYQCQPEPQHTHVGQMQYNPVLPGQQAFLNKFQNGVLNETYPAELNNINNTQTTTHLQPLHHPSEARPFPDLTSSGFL
hcDAF12 agonist = H. contortus DAF-12 activation, primary screen. HEK293 hcDAF-12 lit1-tk-luc reporter, luminescence; 0% DMSO, 100% Δ7-dafachronic acid. activation, % at 6.8 µM. actives 1.4% (n = 370,000). AID 652067;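 active = activation above the mean of all tested compounds plus 3 SD, cut at about 5.5% in these data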;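 also: 100% = response to 3 µM Δ7-dafachronic acid high control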
DAX1 inh-1 = blocks DAX1 repression of SF-1 activated StAR promoter. HEK293T StAR-luciferase reporter, SF-1/DAX-1 repression relief. inhibition, % at 6.8 µM. actives 1.1% (n = 370,000). AID 652010;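 active = inhibition above the mean over all tested compounds plus 3 SD, cut at about 3.6% in these data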;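 also: 0% = DAX-1 cells with DMSO and 100% = cells lacking DAX-1 with DMSO; higher inhibition means more luminescence from relief of DAX-1 repression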
DAX1 inh-2 = NR0B1 (DAX1) inhibition | inhibition, % at 6.75 µM | actives 0.99% (n = 340,000) | P51843 | HEK293 Gal4-DAX1 luciferase reporter, luminescence;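 active = inhibition above the mean over all tested compounds plus 3 SD, cut at about 4.2% in these data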;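 also: 0% = DAX1-transfected cells with DMSO and 100% = empty-vector control cells with DMSO; inhibition shows as a rise in luminescence from relieved DAX1 repression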
ssDAF12 agonist = S. stercoralis DAF-12 activation, primary screen | HEK293 ssDAF-12/GRIP1 lit1-tk-luc reporter, luminescence; % of 3 µM dafachronic acid response | activation, % at 6.8 µM | actives 1% (n = 370,000) | AID 652126;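 active = activation above the mean over all tested compounds plus 3 SD, cut at about 0.9% in these data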;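 also: 0% = DMSO-only wells and 100% = 3 µM delta7-dafachronic acid wells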
* marks the source's active call; other numbers are inactive results; . = not tested or not shown.

SMILES	hgDAF12 agonist	AHR act	hcDAF12 agonist	DAX1 inh-1	DAX1 inh-2	ssDAF12 agonist
O=C(NC(=S)Nc1ccc2c(c1)OCO2)c1ccc(Cl)cc1	4.6	53.0*	3.2	1.0	2.5	-0.6
CC(=O)c1cccc(OCc2cc(C(=O)N(C)CCC3CCOCC3)no2)c1	3.9	4.0	1.0	1.6	0.7	-0.8
Cc1[nH]c2ccccc2c1/C=N\NC(=O)CNc1ccc2c(c1)OCO2	1.9	68.5*	1.9	0.7	-0.3	-0.9
NC(=O)c1ccc(N=Cc2c(O)ccc3ccccc23)cc1	-3.4	10.0	-1.1	-0.3	0.3	-1.2
COc1ccc(C)cc1N(C(=O)COc1ccccc1)c1nc2ccccc2s1	4.5	30.1	6.2*	0.6	2.5	0.5
Cc1sc(N=Nc2ccc(N(C)C)cc2)[n+]([O-])c1C	4.8	.	4.2	3.7*	2.3	0.0
COCCCN1C(=O)c2ccc(C(=O)Nc3ccccc3OC)cc2C1=O	1.7	67.3*	0.2	-0.3	-1.1	-0.8
CCOC(=O)C1(C)CCCN1C(=O)c1c(F)cccc1F (stereo unspecified)	5.5	.	2.2	0.3	.	-1.7
Cc1ccc(NC(=O)Nc2ccno2)cc1	3.2	22.6	0.5	0.4	.	-1.0
COC(=O)c1cc(Br)c(=O)n(CCc2ccc(F)cc2)c1	1.2	56.4*	1.8	-0.5	1.4	-1.1
COc1ccc(N2C(=O)C3C(c4ccc(OC)cc4O)NC(Cc4ccccc4)(C(=O)O)C3C2=O)cc1 (stereo unspecified)	2.0	2.3	-0.1	0.4	7.6*	-0.2
CSc1ccc(CCCCCCOC(=O)C(C)(C)C)cc1	2.2	-3.3	-1.5	0.2	-0.7	-1.4
Fc1ccc(C2CC(c3ccco3)=Nc3ccccc3S2)cc1 (stereo unspecified)	1.0	4.0	1.9	-0.9	7.0*	-0.5
NC(=O)c1ccsc1NC(=O)CCS(=O)(=O)c1ccc(F)cc1	0.5	-2.6	-1.7	-3.1	-1.7	-0.8
CC(=O)Cc1cc(O)c2ccccc2c1OC(=O)c1ccc(Br)cc1	1.3	69.1*	1.5	-0.7	-0.8	0.9
CCOc1ccc(CN2CCN(Cc3cc4ccccc4[nH]3)CC2CCO)cc1 (stereo unspecified)	1.2	.	5.2	-0.4	-1.6	2.0*
Cc1cccc(C)c1NC(=O)C1(C)CSCC(=O)N1CCCn1ccnc1 (stereo unspecified)	-0.8	.	-1.7	0.7	.	2.1*
Nc1ccccc1C(=O)N=Nc1[nH]c(N)c2ccccc12	4.7	61.2*	0.1	2.1	0.3	-0.6
CCN(CC)CCNC(=O)c1ccc2c(c1)NC(=O)c1ccccc1S2	0.0	.	1.6	0.8	1.4	-1.0
COc1ccc(-c2cc(C(=O)Nc3ccc(C(N)=O)cc3)c3ccccc3n2)cc1	10.7*	27.7	0.8	0.6	0.3	-0.6
C#CCSc1nnnn1-c1cccc(Cl)c1	1.9	-1.5	-2.4	-0.5	4.3*	-1.6
O=C(/C=C/c1cccs1)Nc1nncs1	9.0	30.3	0.1	1.1	2.2	-0.7
CN(C)c1nc(Nc2ccc(Cl)cc2)nc(OCC#N)n1	-3.5	49.0*	0.7	-2.4	-1.4	-1.1
Cc1c(C(=O)NCc2cccc(C(F)(F)F)c2)sc(=O)n1Cc1ccc(S(=O)(=O)N(C)C)cc1	-3.8	.	-2.8	-1.9	.	-1.2
COc1ccc(C(=O)c2ccc(Br)cc2)cc1	3.1	4.0	-0.7	0.6	1.8	-1.4
SMILES	hgDAF12 agonist	AHR act	hcDAF12 agonist	DAX1 inh-1	DAX1 inh-2	ssDAF12 agonist
O=S1(=O)N[C@@H](Cc2ccccc2)COc2cc(N3CCOCC3)ccc21	0.8	.	-1.4	-0.7	.	-0.6
CCOP(=O)(OCC)C(NC(=O)c1ccc(OC)cc1)c1ccccc1 (stereo unspecified)	-2.1	3.2	-0.7	0.6	4.3*	-1.9
N#Cc1cc2cc(Cl)ccc2[nH]c1=O	0.7	.	-0.8	4.1*	.	-0.7
Cn1c(SCC(=O)N=Nc2c(O)[nH]c3ccccc23)nc2ccccc21	.	26.2	.	.	.	.
O=C(NC1CCCCC1)C1CCCN(S(=O)(=O)c2cnc[nH]2)C1 (stereo unspecified)	-0.7	0.1	-0.2	0.0	5.0*	-1.5
C=CCn1c(=N)n(CC(=O)c2ccc(Cl)cc2)c2ccccc21	-0.3	78.8*	-0.6	0.1	1.4	-1.3
CC(=O)Nc1ccc(NC(=O)N(c2ccccc2)c2ccccc2)cc1	1.8	1.9	0.6	0.3	0.2	-0.5
O=C(Nc1ccc(Cl)c(S(=O)(=O)N2CCOCC2)c1)c1ccc(Cl)nc1	-8.9	.	-2.8	-7.0	-3.9	-1.7
O=C(Cc1ccc([N+](=O)[O-])cc1)NCc1ccccc1Cl	-2.7	1.4	-1.1	0.5	-0.1	-1.1
Cc1c(/C=N/NC(=O)c2cc(C(C)(C)C)[nH]n2)c2ccccc2n1C	0.0	73.3*	0.0	-0.1	0.9	-1.1
Cn1c(O)c(N=Nc2ccccc2)c2ccccc21	0.3	55.2*	4.0	-0.3	0.4	1.2*
NC(=O)C1CCN(c2oc(/C=C/c3ccc(F)cc3)nc2S(=O)(=O)c2ccccc2)CC1	-1.9	-0.7	0.9	-0.6	0.0	-1.1
CC(=O)Nc1ccc(S(=O)(=O)Oc2cccc(N3C(=O)C4CCCCC4C3=O)c2)cc1 (stereo unspecified)	-2.2	0.3	-1.8	-0.2	2.2	-1.4
COc1ccc2c(OC)cc(-c3ccccc3)nc2c1	5.8	70.4*	0.3	0.1	-1.1	-0.8
CCOc1ccc(OCc2ccc(C(=O)N3CCCC3)o2)cc1	2.6	15.4	1.7	0.3	-0.7	-1.4
CCN(CC)C(=O)c1cc(-c2ccccc2OC)on1	5.6	47.9*	1.2	0.4	0.4	-1.0
C/C(=N\Nc1ccc(Cl)cc1)c1ccccn1	1.4	68.2*	4.3	2.0	1.8	-0.3
COc1ccc2c(C)cc(N3CCN(c4ccc(F)cc4)CC3)nc2c1	1.8	69.1*	3.0	-0.6	-1.9	-0.4
O=C(NN1C(=O)C2C3C=CC(C4CC34)C2C1=O)c1cccc(Cl)c1 (stereo unspecified)	3.1	-0.9	-0.7	-0.7	0.9	-1.2
Cc1ccc(OCC(=O)Oc2c(C)cccc2C)cc1C	-0.7	2.9	-2.4	0.7	2.1	-1.1
O=[N+]([O-])c1ccc(Cl)c(S(=O)(=O)Nc2cccc(S(=O)(=O)NC3=NCCC3)c2)c1	-4.3	52.3*	1.3	-2.0	-0.1	0.0
CCOC(=O)c1sc(NC(C)=O)cc1C	2.4	-3.4	-0.4	0.1	-0.5	-1.0

High-throughput results from PubChem.
